Source: PubChem BioAssay (EPA / NIEHS)
Active and inactive are the calls of the source. The calls were made as follows: active = hit-call score of the fitted dose curve at least 0.9, where 1 is the maximum; inactive = score below 0.9.

Read-out: Nuclear factor NF-kappa-B p105 subunit (Homo sapiens) (UniProt P19838)
Assay: LTEA_HepaRG_NFKB1: Life Technologies and Expression Analysis (LTEA) Assay for Nuclear Factor Kappa B Subunit 1 (NFKB1) using HepaRG (AID 2283521);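 as to outcome: TaqMan qRT-PCR transcript normalised to ACTB GAPDH and POLR2A housekeeping genes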
Settings: mRNA level, 48 h; actives raise or lower the signal
Procedure: LTEA_HepaRG is a cell based, multiplexed-readout assay that uses HepaRG, a human liver cell line, with measurements taken at 48 hours after chemical dosing on a 96-well plate.LTEA_HepaRG_NFKB1 is one of 102 assay component(s) measured in the LTEA HepaRG cell culture assay. It is a marker of Cell proliferation, survival, death.Data from the assay component LTEA_HepaRG_NFKB1 was analyzed into 1 endpoint. This assay endpoint, LTEA_HepaRG_NFKB1, was analyzed with bidirectional fitting relative to DMSO as the negative control and baseline of activity. Using a type of inducible reporter, measures of mRNA induction for gain or loss-of-signal activity can be used to understand regulation of transcription factor activity. To generalize the intended target to other relatable targets, this assay endpoint is annotated to the dna binding intended target family, where the subfamily is NF-kappa B.
A total of 1060 chemcials from the ToxCast library were tested in eight-point concentration-response experiments. Cell culture and cytotoxicity assays were conducted at Thermo Fisher Scientific's Custom Services facility (Madison, WI). A single lot of human HepaRG cells (Thermo Fisher Scientific, Frederick, MD) was used for the cell culture experiments. 96-well format collagen type I coated plates of human HepaRG cells were prepared using established methods. Briefly, cryopreserved HepaRG cells were thawed, plated at a density of approximately 100,000 cells/well in HepaRG Thaw, Plate, and General Purpose media (HPRG770, Thermo Fisher Scientific), and incubated for 48 hours. 0.5% DMSO was selected as vehicle control to balance the requisite need of DMSO in HepaRG cultures to maintain differentiation (for example, baseline metabolism, proportions of hepatocytes vs. cholangiocytes), while enabling further hepatic receptor pathway activation (for example, PXR and CAR) in response to chemical exposure. 48 hours after plating, the culture medium was replaced with HepaRG Serum-Free Incudtion Media. Cells were exposed to each test chemical in duplicate and maintained in CO2 incubators for another 48 hours. Chemical plates were thawed to room temperature and 200x concentrations of treatment groups were prepared. 8-point conentration-reponse curves were made with the highest exposure at 100 uM, followed by half-log dilutions, all in 0.5% DMSO. Each test plate contained variouse controls, induction positive controls (1mM phenobarbital), cytotoxicity positive controls ([…] aflatoxin B1), vehicle controls (0.5% DMSO), and total lysis controls (0.5% DMSO). Cell morphology images were taken using an Essen IncuCyte FLR automated microscope, with six 96-well plates imaged in about 24 minutes. Images were captured and exported and JPEG files. Spent culture media was transfered to black-well plates for the LDH assay, and remaining media was sorted at -80 C for later use. Cells were treated with RLT buffer and frozen until shipped for gene expression analysis. Total RNA was isolated from the cell suspension in 75 uL of Buffer RLT (Qiagen, Germantown, MD 20874) by Quintiles/Expression Analysis (Durham, NC) using a custom isolation procedure. Total RNA from each plate well was transferred to a preamplification plate. Fluidigm's 96.96 Dynamic ArrayTM (Fluidigm, Amsterdam, the Netherlands) technology was used for gene expression analyses by quantitative reverse transcription polymerase chain reaction (qRT-PCR, performed by Quintiles/Expression Analysis, Durham, NC)89. Standard TaqManTM Assays (Applied Biosystems/ThermoFisher Scientific, Foster City, CA) were used to assess the expression of 93 genes selected based on their selectivity and sensitivity to important hepatic receptors known to be modulated by environmental chemicals; importance in human hepatocyte functionality; and hepatotoxicity. […]

Sequence of Nuclear factor NF-kappa-B p105 subunit (Homo sapiens) (P19838 whole entry, looked up): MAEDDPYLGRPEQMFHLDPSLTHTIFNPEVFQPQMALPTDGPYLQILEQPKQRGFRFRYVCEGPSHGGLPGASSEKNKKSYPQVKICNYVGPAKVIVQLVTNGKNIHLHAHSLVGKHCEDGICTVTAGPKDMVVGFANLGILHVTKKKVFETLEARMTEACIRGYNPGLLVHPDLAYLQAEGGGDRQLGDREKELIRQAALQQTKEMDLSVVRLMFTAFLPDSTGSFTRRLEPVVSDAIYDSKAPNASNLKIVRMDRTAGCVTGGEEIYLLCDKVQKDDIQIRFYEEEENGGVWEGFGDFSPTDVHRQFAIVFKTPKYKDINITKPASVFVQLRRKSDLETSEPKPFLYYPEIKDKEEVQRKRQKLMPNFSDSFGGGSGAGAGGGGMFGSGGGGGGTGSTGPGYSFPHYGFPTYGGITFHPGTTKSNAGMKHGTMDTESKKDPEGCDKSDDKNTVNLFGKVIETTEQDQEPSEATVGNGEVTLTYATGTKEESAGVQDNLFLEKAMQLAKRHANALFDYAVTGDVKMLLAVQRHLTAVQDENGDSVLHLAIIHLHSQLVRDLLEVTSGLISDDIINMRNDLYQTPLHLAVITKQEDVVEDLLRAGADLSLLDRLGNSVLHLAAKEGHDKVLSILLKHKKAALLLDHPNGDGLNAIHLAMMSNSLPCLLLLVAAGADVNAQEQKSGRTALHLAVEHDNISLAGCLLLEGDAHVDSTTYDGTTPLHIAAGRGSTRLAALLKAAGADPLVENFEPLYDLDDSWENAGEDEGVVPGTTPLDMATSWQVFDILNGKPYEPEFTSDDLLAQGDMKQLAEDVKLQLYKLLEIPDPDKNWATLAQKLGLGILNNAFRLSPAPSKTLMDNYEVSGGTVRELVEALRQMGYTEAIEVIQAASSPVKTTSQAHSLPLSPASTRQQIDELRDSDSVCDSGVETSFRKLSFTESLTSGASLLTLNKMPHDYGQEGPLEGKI

| Compound | outcome | AC50 |
| --- | --- | --- |
| CCOc1cc(Oc2ccc(C(F)(F)F)cc2Cl)ccc1[N+](=O)[O-] | inactive | – |
| O=C(O)COc1nc(Cl)c(Cl)cc1Cl | inactive | – |
| CCOC(=O)C(Cl)Cc1cc(-n2nc(C)n(C(F)F)c2=O)c(F)cc1Cl (centres undefined) | inactive | – |
| CCc1nn(C)c(C(=O)NCc2ccc(C(C)(C)C)cc2)c1Cl | inactive | – |
| CCOC(=O)CC(SP(=S)(OC)OC)C(=O)OCC (centres undefined) | inactive | – |
| Cc1c(F)c(F)c(COC(=O)C2C(/C=C(\Cl)C(F)(F)F)C2(C)C)c(F)c1F (centres undefined) | inactive | – |
| COc1nc(NC(C)C)nc(NC(C)C)n1 | inactive | – |
| N#Cc1cc(Br)c(O)c(Br)c1 | – | 5.8 µM (active) |
| N#CC(CCc1ccc(Cl)cc1)(Cn1cncn1)c1ccccc1 (centres undefined) | inactive | – |
| CC(C)C1(C)N=C(c2nc3ccccc3cc2C(=O)O)NC1=O (centres undefined) | inactive | – |
| CCCCOC(=O)c1ccccc1C(=O)OCCCC | inactive | – |
| CCCN(CCC)c1c([N+](=O)[O-])cc(S(N)(=O)=O)cc1[N+](=O)[O-] | inactive | – |
| Cc1ccc(-c2c(Cl)nc(C#N)n2S(=O)(=O)N(C)C)cc1 | – | 50 µM (active) |
| COC(=O)C(C)Oc1ccc(Oc2ccc(Cl)cc2Cl)cc1 (centres undefined) | inactive | – |
| CC(Oc1ccc(Cl)cc1Cl)C(=O)O (centres undefined) | inactive | – |
| COP(N)(=O)SC (centres undefined) | inactive | – |
| C#CCOS(=O)OC1CCCCC1Oc1ccc(C(C)(C)C)cc1 (centres undefined) | inactive | – |

| Compound | outcome | AC50 |
| --- | --- | --- |
| COC(=O)c1ccccc1C(=O)OC | inactive | – |
| C=CC1(C)OC(=O)N(c2cc(Cl)cc(Cl)c2)C1=O (centres undefined) | inactive | – |
| CCCCC(CC)COC(=O)c1ccccc1C(=O)OCC(CC)CCCC (centres undefined) | inactive | – |
| CS/C(C)=N/OC(=O)N(C)SN(C)C(=O)O/N=C(\C)SC | inactive | – |
| CCCCNC(=O)n1c(NC(=O)OC)nc2ccccc21 | inactive | – |
| CON(C)C(=O)Nc1ccc(Cl)c(Cl)c1 | inactive | – |
| C=CCC1=C(C)C(OC(=O)C2C(C=C(C)C)C2(C)C)CC1=O (centres undefined) | inactive | – |
| CNC(=S)S | inactive | – |
| CN(C)C(=S)SSC(=S)N(C)C | inactive | – |
| CC(C)Oc1cc(-n2nc(C(C)(C)C)oc2=O)c(Cl)cc1Cl | inactive | – |
| CCNc1nc(Cl)nc(NC(C)C)n1 | inactive | – |
| CCON=C(CC)C1=C(O)CC(c2c(C)cc(C)cc2C)CC1=O (centres undefined) | inactive | – |
| CCCC1COC(Cn2cncn2)(c2ccc(Cl)cc2Cl)O1 (centres undefined) | inactive | – |
| C=CCC1=C(C)[C@@H](OC(=O)[C@@H]2[C@@H](C=C(C)C)C2(C)C)CC1=O | inactive | – |
| CNC(=O)ON=CC(C)(C)SC | inactive | – |
| O=C(Nc1ccccc1)Nc1ccnc(Cl)c1 | – | 39.2 µM (active) |
| COc1ccc(C(c2ccc(OC)cc2)C(Cl)(Cl)Cl)cc1 | inactive | – |
